# Bioassay records from PubChem.
# PLK1 PBD block = inhibitors of human PLK1 polo-box domain binding; P53350; Plk1 PBD binding of FITC phosphopeptide, fluorescence polarization; hit rate 2.8% among 360,000; Potency, µM, without a hit: max response, negative = inhibition, actives largely listed as inhibitors; further: series mostly up to about 57 µM; on the % scale 0 is the no-effect control and ±100 the full control effect; nearly all actives have a fitted effect of over 65% in size
# 12-LOX inh = inhibitors of human 12S-lipoxygenase ALOX12; P18054; purified 12hLO, xylenol orange hydroperoxide absorbance; Potency, µM (series often up to 108 µM), for inactives: at the top dose activity change, negative = inhibition, hits mostly inhibitors; hit rate 1.1% among 580,000; AID 1671190; further: on the % scale 0 is the no-effect control and ±100 the full control effect
# Target sequence (P18054 whole entry, looked up): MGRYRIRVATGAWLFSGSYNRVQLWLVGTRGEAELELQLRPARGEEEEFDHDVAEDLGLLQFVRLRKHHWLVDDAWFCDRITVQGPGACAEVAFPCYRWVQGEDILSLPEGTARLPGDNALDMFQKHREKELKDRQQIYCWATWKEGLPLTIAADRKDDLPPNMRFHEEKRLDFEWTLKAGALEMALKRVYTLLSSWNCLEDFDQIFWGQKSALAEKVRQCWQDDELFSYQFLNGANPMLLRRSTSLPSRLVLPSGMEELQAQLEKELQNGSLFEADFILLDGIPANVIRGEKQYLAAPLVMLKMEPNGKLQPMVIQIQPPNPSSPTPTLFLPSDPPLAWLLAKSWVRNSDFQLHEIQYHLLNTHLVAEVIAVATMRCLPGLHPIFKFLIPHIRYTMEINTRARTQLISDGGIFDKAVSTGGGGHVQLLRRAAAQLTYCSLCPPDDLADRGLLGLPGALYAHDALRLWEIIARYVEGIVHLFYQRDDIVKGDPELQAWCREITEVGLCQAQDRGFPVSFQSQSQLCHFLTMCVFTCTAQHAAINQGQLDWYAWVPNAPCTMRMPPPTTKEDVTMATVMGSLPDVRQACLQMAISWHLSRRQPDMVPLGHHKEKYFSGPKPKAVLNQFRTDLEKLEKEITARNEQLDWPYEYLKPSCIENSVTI
#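 Purified human 12hLO at 150 nM in 25 mM Hepes, 0.01% Triton X-100, pH 7.0, preincubated 15 min at room temperature with compound. Reaction started with 40 uM arachidonic acid, 30 min at room temperature. Hydroperoxide measured by Fe-xylenol orange, 573/405 nm absorbance ratio.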
# JMJD2A Tudor inh = inhibitors of human JMJD2A Tudor domain. hit rate 4.4% among 390,000. Potency, µM (top dose mostly 114 µM), without a hit: at the highest dose activity change, negative = inhibition, usual class: inhibitors. AID 504339. O75164. AlphaScreen JMJD2A-Tudor / H3K4me3 peptide binding; further: on the % scale 0 is the no-effect control and ±100 the full control effect; nearly all actives have a fitted effect of over 50% in size
# G9a inh = G9a (human) methyltransferase inhibition; AID 504332; Q96KQ7; hit rate 8.8% among 350,000; Potency, µM (series often up to 102 µM), inactives show at the top dose activity, negative = inhibition, most hits filed as inhibitors; G9a H3K9 monomethylation, AlphaScreen, 2 h; further: on the % scale 0 is the no-effect control and ±100 the full control effect; nearly all actives have a fitted effect of over 75% in size
#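 Using a bead-based AlphaScreen, monomethylated H3K9 product from 2 h room-temperature reactions (G9a 20 nM, peptide 500 nM, SAM 20 uM) was detected with 0.5 ug/mL rabbit anti-H3K9me1 antibody.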
# HP1b chromo inh = blocks HP1-beta chromodomain binding to methylated histone tails. P83916. AlphaScreen HP1-beta / biotin-H3K9me3 peptide binding. Potency, µM (highest dose often 114 µM), for inactives: top-dose activity change, negative = inhibition, most hits filed as inhibitors. hit rate 0.56% among 390,000; further: nearly all actives have a fitted effect of over 70% in size
#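 AlphaScreen: HP1-beta (50 nM) preformed 30 min with biotin-H3(1-18)K9me3 peptide (50 nM) in PBS pH 7.4, 0.01% Tween-20. Compound added for 30 min at RT, then streptavidin donor/nickel chelate acceptor beads (10 ug/mL) for 30 min.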
# BAZ2B block = blocks human BAZ2B; hit rate 4.4% among 360,000; Potency, µM (series often up to 114 µM), inactives show top-dose activity change, negative = inhibition, hits mostly inhibitors; AlphaScreen BAZ2B-H3K14Ac peptide displacement; Q9UIF8; further: on the % scale 0 is the no-effect control and ±100 the full control effect; nearly all actives have a fitted effect of over 60% in size
#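 In this displacement format the biotinylated H3(5-23) peptide acetylated at Lys14 serves as ligand at 50 nM, with BAZ2B at 50 nM in PBS pH 7.4 containing 0.01% Tween-20. Donor and acceptor beads are 10 ug/mL final.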
# An asterisk follows results filed as active; ? = inconclusive; . = no result shown; ! = a repeat was not active; [ ] = dose if it differs, or a comment. Rows were chosen to be rich in hits. Some 9% of all compounds tested hit in one or more screens of this group. The call rests on the fitted dose curve; in most records, active means well fitted curve in the direction sought with a large enough effect; inconclusive means small, poorly fitted or top-dose-only effect, or another doubt; inactive means no such curve, though single readings can be large; an effect the other way counts as inactive or inconclusive. Potency means the concentration at half of the fitted maximal effect.
SMILES,PLK1 PBD block,12-LOX inh,JMJD2A Tudor inh,G9a inh,HP1b chromo inh,BAZ2B block
Cc1cc(/C=C2\C(=O)NC(=O)N(Cc3ccccc3)C2=O)c(C)n1C1CC1,-14%,?,?,.,16%,-14%
CCOC(=O)CNC(=O)N1Cc2cc(-c3cccc(F)c3)ccc2-n2nncc2C1,-3%,-19%,.,.,.,.
C=Cn1ccnc1P(=S)(c1ccc(N(C)C)cc1)c1nccn1C=C,-6%,5%,?,-30%[59 µM],11%,?
Cc1ccc(N2C(=O)NC(=O)/C(=C\c3ccc([N+](=O)[O-])o3)C2=O)cc1,.,.,.,6.3µM*,.,20µM*
COc1cc2c(c(OC)c1OC)-c1ccc(O)c(=O)cc1[C@@H](N)CC2,-3%,-25%,79µM*,-2%[12.7 µM],52%,5%
COc1ccc(N2C(=O)NC(=O)/C(=C\c3cn(CC(=O)N4CCOCC4)c4ccccc34)C2=O)c(OC)c1,11µM*,210%,-20%,?,44%,-24%
C/C(=N\NC(=S)Nc1ccccc1)c1c(O)n(C)c(=O)n(C)c1=O,21µM*,-8%,18µM*,1.3µM*,-8%,-4%
O=C1NCN(c2ccccc2)C12CCN(C(c1ccccc1OC(F)(F)F)c1nnnn1C1CCCCC1)CC2 (stereo unspecified),-3%,?,.,.,.,.
CC(C(=O)OC1CC2CCC(C1)N2C)c1ccc(Br)cc1 (stereo unspecified),.,6%,.,-3%[59 µM],.,.
O=[N+]([O-])c1ccc2c(c1)Cc1cc(O)ccc1-2,-4%,?,-28%,.,4%,.
Cc1ncoc1C(=O)NCC1=C(c2ccc(S(C)(=O)=O)cc2)C[C@@H]2CC[C@H]1N2Cc1ccco1,-4%,-12%,.,.,.,.
COc1cccc(-n2c(O)c(C=NCc3ccc4c(c3)OCO4)c(=O)[nH]c2=O)c1,-9%,24%,-11%,.,21%,8%
CCOC(=O)C1(c2ccccc2)Oc2ccccc2C(c2ccc(OC)cc2)=C1C(=O)OC (stereo unspecified),?,-51%,-18%,22µM*,30%,.
CC1CCN(CC(=O)c2ccc3c(c2)OCCO3)CC1,-3%,?,5µM*,4.5µM*,?,.
CC1CN2CCCC2CN1 (stereo unspecified),.,9%[22.9 µM],.,.,.,.
O=C(c1cccs1)N1CCC(C(=O)O)(c2ccccc2)CC1,3%,5%,.,.,.,.
Cc1ccc(N/N=C/c2c(O)n(-c3ccccc3)c(=O)[nH]c2=O)cc1,-4%,?,-21%,3.2µM*,-7%,-30%
CC(C)n1c(=O)c(C=Nc2ccc(F)cc2)c(O)n(Cc2ccco2)c1=O,7%,-1%,8%,-7%[59 µM],39%,-1%
COCCn1c(-c2ccccc2)cc(C(=O)O)c1C,24µM*,-12%,-20%[11.4 µM],.,-18%,.
c1ccc(P(c2ccccn2)c2ccccn2)cc1,4%,?,-4%,18%,39%,-19%
c1ccc2c(CN3CCN(C4CCCCC4)CC3)c[nH]c2c1,-3%,182%,?,50µM*,?,50µM*
COC(=O)[C@@]1(Cc2ccc(F)cc2)[C@H]2c3cc(C(=O)N(C)C)[nH]c3C[C@H]2CN1C(=O)c1ccccc1,4%,-6%,-20%,?,10%,50µM*
C[N+]1(C)C2CC(OC(=O)C(CO)c3ccccc3)CC1C1OC12 (stereo unspecified),-16%,10%,-7%,4%[12.7 µM],23%,11%
O=c1c2ccccc2nc(-c2ccco2)n1-c1ccccn1,-9%,-17%,-26%,-3%,8%,11%
O=C1NC(=O)N(CCC2=CCCCC2)C(=O)/C1=C\c1cccs1,1.1µM*,?,?,?,24%,?
CCN(CC)C(=O)c1c(C)[nH]c(=S)c(C#N)c1-c1ccco1,2.7µM*,?,7.9µM*,3.2µM*,-17%,-34%
CCCN(CCC)C1CCc2ccc(O)cc2C1 (stereo unspecified),3%,-16%,-12%,37%[12.7 µM],41%,9%
COc1cc2c(cc1O)C[C@H]1NCCc3cc4c(c-2c31)OCO4,-7%,?,22µM*,?,-2%,22µM*
C=CCSc1nc2c(c(-c3ccsc3)c1C#N)CN(C)CC2,?,51%,-32%,16µM*,-3%,-36%
